GALK inh: inhibitors of human galactokinase | Potency, µM (series often up to 57.5 µM), without a hit: at the top dose activity change, negative = inhibition, hits mostly inhibitors | P51570 | AID 1868 | Purified GALK, Kinase-Glo residual ATP luminescence | 270,000 compounds, 0.007% hits; note: % is set by controls: 0 for no effect and ±100 for the full control effect
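ATP-depletion format; final 35 uM ATP, 100 uM D-galactose, 5 nM enzyme; pH 8.0 HEPES/Mg2+ buffer; 60 min RT; luminescence read 10 min after detection reagent.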
USP2a inh: USP2a (human) protease inhibition | O75604 | USP2 core, Ub-CHOP2 coupled fluorogenic reporter, 485/531 | Potency, µM (top dose mostly 38.3 µM), for inactives: at the highest dose activity change, negative = inhibition, usual class: inhibitors | 330,000 compounds, 0.01% hits;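 note: plate controls were DMSO wells for no effect and full inhibition by NEM control for full effect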
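Deubiquitinase activity read as fluorescence (485/531 nm) after Ub-CHOP2 cleavage activates the enterokinase reporter on its substrate; USP2 core 10nM, Ub-CHOP2 and substrate 25nM each, 30min compound preincubation then 60min RT; data normalized to NEM, curves fitted.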
Eya2 inh: blocks the phosphatase activity of human Eya2; recombinant Eya2, OMFP fluorescence dephosphorylation (OMFP is methylfluorescein phosphate); O00167; 330,000 compounds, 0.006% hits; Potency, µM (titrated, usually from 76.9 µM), inactives show at the highest dose activity, negative = inhibition, hits mostly inhibitors; note: % is set by controls: 0 for no effect and ±100 for the full control effect
Target sequence (O00167 whole entry, looked up): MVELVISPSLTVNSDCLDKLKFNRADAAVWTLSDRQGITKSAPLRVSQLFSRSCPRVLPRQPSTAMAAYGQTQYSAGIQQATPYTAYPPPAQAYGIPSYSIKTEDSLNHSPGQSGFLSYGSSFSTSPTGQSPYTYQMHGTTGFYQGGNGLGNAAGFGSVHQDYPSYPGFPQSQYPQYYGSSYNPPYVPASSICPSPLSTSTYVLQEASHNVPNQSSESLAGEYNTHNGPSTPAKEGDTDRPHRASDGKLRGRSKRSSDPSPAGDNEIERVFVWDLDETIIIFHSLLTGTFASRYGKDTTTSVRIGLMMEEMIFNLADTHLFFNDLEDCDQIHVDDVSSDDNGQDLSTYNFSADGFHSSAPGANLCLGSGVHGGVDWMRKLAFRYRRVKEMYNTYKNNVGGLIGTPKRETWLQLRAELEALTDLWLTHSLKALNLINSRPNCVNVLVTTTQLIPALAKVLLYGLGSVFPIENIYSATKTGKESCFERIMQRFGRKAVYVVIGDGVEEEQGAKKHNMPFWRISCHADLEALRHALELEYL
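Eya2 protein (added as 0.2 uM solution) was preincubated with compound for 10 min at ambient temperature in 50 mM HEPES pH 7.5, 50 mM NaCl, 5 uM MgCl2, 0.05% BSA, 1 mM DTT. OMFP (added at 50 uM) then reacted 10 min; fluorescence read at 485/525 nm.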
ClpP mod: qHTS Assay for Activators of ClpP; ATP-dependent Clp protease proteolytic subunit (Bacillus subtilis (strain 168)), P80244; purified B. subtilis ClpP, FRET peptide cleavage, 20 min; Potency, µM (titrated, usually from 57.5 µM), without a hit: at the highest dose activity change, negative = active; 340,000 compounds, 1.9% hits; active = well fitted falling curve with a large enough effect; inconclusive = small, poorly fitted or top-dose-only effect; inactive = no such curve, though single readings can be large or run the other way; note: the source files actives as falling curves though it sought activators and does not explain the sign; nearly all actives have a fitted effect of over 65% in size
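FRET quenching reversal measured ClpP activation: 10 microg/mL B. subtilis ClpP at pH 8 with the FRET-FV decapeptide, read at 430 nm after 320 nm excitation. The 20-min minus 0-min signal was scaled between DMSO/no-enzyme wells and ADEP (5.8 microM final).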
Starred values were filed as active, the others as inactive; ? = inconclusive; . = no result given; [ ] = another dose, or the depositor's remark. The entries come from a sample that favours hits as a whole. Unless noted, calls come from the whole dose curve; as a rule, active = well fitted inhibition curve with a large enough effect; inconclusive = small, poorly fitted or top-dose-only effect, or effect the other way; inactive = flat fitted curve, though single readings scatter. Potency is the fitted concentration of half-maximal effect.

SMILES	GALK inh	USP2a inh	Eya2 inh	ClpP mod
O=C(CCc1nc2sc3c(c2c(=O)[nH]1)CCCC3)NCCOc1ccccc1	.	0.9%	-25.9%	16.2%
CCCCc1c(C)c2ccc(OCC(C)=O)cc2oc1=O	-0.8%	-0.7%	-25.1%	3.98µM*
CCCn1c(=O)c2c(C(=O)OCC)cc(-c3ccco3)nc2n(CCC)c1=O	1.5%	-3.5%	-18.8%	12.6µM*
CC(C)Cc1nc(N2CCN(C(=O)c3ccco3)CC2)c(C#N)c2c1CCCC2	-2.6%	0.6%	-15.5%	4.6%
CCN(CC)c1ccc(-n2cc3c(=O)n(C)c(=O)n(C)c3c2)cc1	1.1%	4.0%	-9.2%	35.5µM*
CN(C)c1ccc(-n2cc3c(=O)n(C)c(=O)n(C)c3c2)cc1	4.5%	1.1%	19.6%	-16.3%
Cc1ccc2c(CN3CCN(Cc4ccccc4)CC3)cc(=O)oc2c1C	9.9%	0.4%	1.6%	.
COc1ccc(NC(=O)c2ccc3c(c2)c(C)c(C)n3Cc2ccc(F)cc2)c(OC)c1	.	.	.	22.4µM*
COc1ccc2c3c(c(=O)oc2c1OCC(N)=O)CCCC3	-2.1%	0.0%	8.7%	28.2µM*
Nc1ccc2nc(-c3ccccc3)[nH]c2c1	-0.6%	-0.8%	?	?
CS(=O)(=O)Nc1ccccc1C(=O)NCc1ccco1	-0.8%	-1.5%	12.0%	28.2µM*
CCN(CC)c1ccc(NC(=O)c2ccccc2F)cc1	-2.9%	-0.9%	-6.9%	-1.0%
C#CCOc1ccc2c(C)cc(=O)oc2c1	6.1%	-0.6%	-5.5%	4.1%
Cc1cccc(C2Nc3ccccc3C(=O)N2CCc2ccccc2)n1 (stereo not given)	-1.2%	-1.5%	12.2%	17.8µM*
Cc1ccc(-c2nc(SCC(=O)NCC3CCCO3)c(-c3ccc(Cl)cc3)[nH]2)cc1 (stereo not given)	.	1.3%	-7.1%	-20.7%
S=c1[nH]nc(Cc2cccc3ccccc23)o1	0.5%	0.0%	8.2%	28.2µM*
Cc1cc(=O)oc2cc(OCC3CC(c4ccccc4)=NO3)ccc12 (stereo not given)	-0.3%	2.2%	5.6%	28.2µM*
Cc1ccc(NC(=O)C(C)OC(=O)c2ccc(Cl)nc2)cc1S(=O)(=O)N1CCOCC1 (stereo not given)	.	3.9%	5.0%	28.2µM*
Cc1ccc(C2NC(=O)c3ccccc3N2)c(C)c1 (stereo not given)	.	.	.	28.2µM*
CC(C)C(NC(=O)/C=C/c1ccc(F)cc1)C(C)C	-2.2%	-0.7%	5.8%	-2.7%
COC(=O)c1cc(=O)nc2sc(-c3ccccc3)nn12	0.4%	0.5%	11.3%	28.2µM*
NC(=O)COc1ccc(NC(=O)OCc2ccccc2)cc1	-1.5%	1.3%	4.6%	31.6µM*
CCOC(=O)C1CCN(C(=O)C23CC4CC(CC(C4)C2)C3)CC1	-1.0%	3.5%	3.2%	-0.6%
CCOC(=O)C1CCN(c2ncnc3c2[nH]c2cccc(OC)c23)CC1	2.3%	-5.0%	2.5%	8.8%
N#Cc1c(-c2ccc(Br)cc2)cc(-c2cccnc2)nc1N	-0.1%	-0.4%	-13.6%	-3.2%
SMILES	GALK inh	USP2a inh	Eya2 inh	ClpP mod
CC(=O)c1c(O)c2ccccc2n(C)c1=O	-1.6%	13.2%	2.4%	1.0%
O=C(OCC(=O)N1N=C(c2ccc(Cl)cc2)CC1c1ccco1)c1ccccc1O (stereo not given)	0.4%	-0.8%	-18.5%	35.5µM*
CN(C)c1ccc(/C=N/NC(=S)NCc2ccco2)cc1	3.3%	2.2%	-3.3%	25.1µM*
N#Cc1nc(-c2cccs2)oc1NCc1ccc(Cl)cc1	-0.5%	-3.9%	-20.2%	?
COC(=O)c1cc(=O)nc2sccn12	0.6%	0.1%	23.4%	28.2µM*
CCC(C)NC(=O)/C(=C/c1ccco1)c1ccccc1 (stereo not given)	0.2%	2.9%	-3.2%	25.1µM*
Cc1ccccc1-n1nc(C)c2cc(C(=O)NCc3cccnc3)sc21	2.5%	-1.7%	-18.1%	28.2µM*
CC(NCC(O)c1ccc([N+](=O)[O-])cc1)C12CC3CC(CC(C3)C1)C2 (stereo not given)	1.9%	-7.7%	-7.3%	-1.2%
C=CCOc1ccccc1CNCCCN1CCOCC1	-1.4%	1.6%	-8.7%	-2.6%
Cc1cccc(N2CCN(S(=O)(=O)c3c(C)[nH]c(C)c3C(=O)N3CCCCC3)CC2)c1C	-1.8%	2.0%	3.7%	0.9%
